Assay outcomes: PubChem BioAssay, National Center for Advancing Translational Sciences (NCATS)
Rab9 prom act = Rab9 promoter activation; 2.8% of 320,000 active; AID 485297; Potency, µM (top dose mostly 9.22 µM), without a hit: at the top dose activation, negative = inhibition, most hits filed as activators; Huh7 Rab9 promoter-luciferase reporter, luminescence, 24 h; further: % of control where 0% means no effect; nearly all actives have a fitted effect of over 60% in size
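Cell-based reporter: Huh7 stable for Rab9 promoter-driven luciferase, plated in reduced-serum medium with 10% FBS at 1500 cells/well, compound-treated 24 h at 37 °C, luminescence read after 10 min reagent.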
FLuc modulator = inhibits or activates purified firefly luciferase, miR-21 counter-screen | purified FLuc, Km substrates, luminescence inhibition | Potency, µM (highest dose often 57.5 µM), for inactives: top-dose activity change, negative = inhibition, most hits filed as inhibitors | 6.9% of 360,000 active | AID 588342;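 further: plate controls were vehicle for no effect and reference inhibitor for full effect; nearly all actives have a fitted effect of over 55% in size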
Target sequence (P08659 whole entry, looked up): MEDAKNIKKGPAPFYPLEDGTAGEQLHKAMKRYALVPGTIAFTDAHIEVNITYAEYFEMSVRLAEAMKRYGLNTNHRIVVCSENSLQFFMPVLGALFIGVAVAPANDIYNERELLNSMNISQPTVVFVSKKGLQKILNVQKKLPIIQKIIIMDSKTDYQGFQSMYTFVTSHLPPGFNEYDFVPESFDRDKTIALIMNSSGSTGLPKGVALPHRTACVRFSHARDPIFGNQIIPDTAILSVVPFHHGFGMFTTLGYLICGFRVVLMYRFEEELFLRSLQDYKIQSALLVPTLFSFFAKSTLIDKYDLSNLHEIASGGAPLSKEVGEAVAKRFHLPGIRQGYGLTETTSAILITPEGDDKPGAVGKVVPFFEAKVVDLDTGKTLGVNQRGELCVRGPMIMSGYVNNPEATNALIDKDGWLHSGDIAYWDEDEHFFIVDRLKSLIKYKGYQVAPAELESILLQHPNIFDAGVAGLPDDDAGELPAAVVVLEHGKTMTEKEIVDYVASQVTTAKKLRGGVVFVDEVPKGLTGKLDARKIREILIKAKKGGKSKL
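Purified P. pyralis luciferase, 10 nM final, with Km-level 10 uM D-luciferin and 10 uM ATP in 50 mM Tris acetate pH 7.5, 10 mM Mg acetate, 0.01% Tween-20, 0.05% BSA; 6-point qHTS titration about 60 µM downward; luminescence read.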
SMN2 splice enh = SMN2 splice variant enhancement; Potency, µM (doses to about 46.1 µM), for the others: top-dose activity change, positive = activation, actives largely listed as activators; HEK293 SMN2-luciferase splicing reporter, luminescence, 30-36 h; 2.8% of 210,000 active; further: % of control where 0% means no effect; nearly all actives have a fitted effect of over 55% in size
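HEK293 cells carry an SMN2 minigene-luciferase reporter in which exon 7 inclusion puts luciferase in frame. Cells were seeded at 2000 cells/well, attached for 10-12 hours, then exposed to compounds for 30-36 hours at 37C before ONE-Glo luminescence.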
NPC1 promoter act = NPC1 promoter activation; Huh7 NPC1 promoter luciferase reporter, 24 h; 2.4% of 320,000 active; AID 485313; Potency, µM (series often up to 9.22 µM), inactives show at the highest dose activation, actives largely listed as activators; further: % of control where 0% means no effect; nearly all actives have a fitted effect of over 60% in size
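Luminescence read-out of NPC1 promoter-driven luciferase in stably transfected Huh7 cells; compounds delivered in DMSO and left 24 h at 37C, 5% CO2, qHTS titration format.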
ELG1 genotoxic = induces genotoxicity in HEK293T cells with luciferase-tagged ELG1; 1.3% of 330,000 active; Potency, µM (series often up to 46 µM), for the others: top-dose activity change, positive = activation, hits mostly activators; HEK293T ELG1-luciferase reporter, luminescence, 16 h; further: % of control where 0% means no effect; nearly all actives have a fitted effect of over 60% in size
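Cells (2,000/well) expressing the ELG1-luciferase fusion are dosed by pin tool and kept 16 hr at 37 °C, 5% CO2. Signal comes from ONE-Glo luciferase reagent after 30 min at room temperature.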
ELG1 repair inh = inhibitors of ELG1-dependent DNA repair in HEK293T cells | 2.3% of 330,000 active | HEK293T ELG1-luciferase reporter, luminescence, 16 h; DNA damage induced by 5-fluorouridine | Potency, µM (top dose mostly 46.1 µM), for inactives: top-dose activity change, negative = inhibition, actives largely listed as inhibitors; further: on the % scale 0 is the no-effect control and ±100 the full control effect; nearly all actives have a fitted effect of over 55% in size
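Step one: seed 2,000 cells per well. Step two: pin-transfer compound or DMSO alongside 5-fluorouridine. Step three: incubate 16 hr, 37 °C, 5% CO2. Step four: add ONE-Glo, wait 30 min, read luminescence.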
Numbers without * were called inactive; u = inconclusive; x = not tested or not shown; [ ] = another dose, or the depositor's remark. An excerpt weighted towards active compounds, which were near 9.2% of everything screened. The call rests on the fitted dose curve; in most records, active means well fitted curve in the direction sought with a large enough effect; inconclusive means small, poorly fitted or top-dose-only effect, or another doubt; inactive means no such curve, though single readings can be large; an effect the other way counts as inactive or inconclusive. Potency means the concentration at half of the fitted maximal effect.

SMILES	Rab9 prom act	FLuc modulator	SMN2 splice enh	NPC1 promoter act	ELG1 genotoxic	ELG1 repair inh
Cc1ccc(N/C=C(/C#N)c2ccsc2)cc1	x	16.9µM*	u	x	x	x
Cc1cccc(/C=C/c2onc(C)c2S(=O)(=O)N2CCC(C(=O)N3CCCCCC3)CC2)c1	-1.6%	-1.3%	x	-7.2%	-2.8%[9.26 µM]	u
O=C(Nn1cnc2ccccc2c1=O)c1ccc(Br)cc1	-5.1%[1.84 µM]	u	x	15.1%	14.7%	u
O=C(COC(=O)/C=C/c1ccc(F)cc1)NC1CCS(=O)(=O)C1 (configuration not stated)	-4.5%	-6.5%	x	0.3%	-0.3%	5.2%
C=CCn1cnc2c(c1=O)c1nc3ccccc3nc1n2/N=C/c1cc(OC)c(OC)c(OC)c1	2.7%	-1.6%	3.6%	5.3%	-7.1%	5.8µM*
COc1cc(CN(C)Cc2cc(=O)n3ccsc3n2)ccc1OC(F)F	1.3%	-0.4%	-77.9%	-4.5%	-12.4%	13µM*
COc1cc(NC(=O)CC2C(=O)N(c3ccccc3)C(=O)N2Cc2ccc(F)cc2)cc(OC)c1 (configuration not stated)	x	2.4%	x	x	x	x
O=C1C=CC(=O)N1c1ccc(OC(F)F)cc1	-28.0%	u	-3.3%	-20.1%	-6.2%	20.6µM*
COc1ccc(/C=C/C(=O)c2c(O)c(OC)c3occc3c2OC)cc1	-1.1%	u	x	-6.4%	-4.6%	2.9%
COc1ccc(/C=N/Nc2cc(C)nc3ccc(OC)cc23)c(OC)c1	2.7%	21.3µM*	x	-1.8%	17.9%	u
COc1ccc(C(=O)Nc2ccncc2)cc1[N+](=O)[O-]	-0.8%	2.4%	x	2.8%	-2.2%	12.8%
CCCCCCCC[n+]1cccc2c3ccccc3ccc21	-38.5%	-4.1%	-72.4%	-44.6%	-9.5%	u
Cc1ccc2nsnc2c1NC(=O)c1ccc([N+](=O)[O-])cc1	-30.6%	0.5%	-64.6%	-21.1%	-12.6%	16.4µM*
CCOC(=O)c1c(S(=O)(=O)NCC(=O)Nc2ccc(C)c(Cl)c2)c(C)n(C)c1C	x	-10.3%	x	x	x	x
c1ccc(CNc2nc(-c3cccs3)nc3ccccc23)cc1	-3.1%	-6.7%	6.6%	-2.4%	9.0%	8.0%
COc1ccc(CN2C(=O)c3ccccc3C(/C=N\OCc3ccc(C)cc3)C2=O)cc1 (configuration not stated)	2.6%	16.9µM*	-19.2%	5.3%	-6.6%	10.3%
NC(=S)N/N=C/c1ccccc1OC(=O)/C=C/c1ccccc1	-16.0%	26.9µM*	x	1.9%	-2.6%	2.7%
O=C(CCCOc1ccccc1)N1CCN(c2ccccn2)CC1	0.891µM*	6.75µM*	14.1µM*	1.26µM*	2.06µM*	u
CC(C)(C)c1ccc(OCCC(=O)OCC(=O)NC2CC2)cc1	-8.2%	15.1µM*	x	-3.8%	-0.6%	u
C#CCNC(=O)C1=C[C@@H](C2CCCCC2)C[C@@H](OCc2ccc(CO)cc2)O1	-5.0%	15.1µM*	x	0.9%	5.5%	-21.1%
CCC(CO)Oc1cc(NC(=O)Cc2ccccc2F)c2ncn(C(C)C)c2c1 (configuration not stated)	x	x	x	x	0.0%	u
CCc1nnc(NS(=O)(=O)c2ccc(N=Cc3c(C)[nH]n(-c4ccc(C)c(C)c4)c3=O)cc2)s1	-1.6%	15.1µM*	u	-1.2%	6.8%	u
CCSC1=C(C#N)C(c2ccc(C)s2)CC(=O)N1 (configuration not stated)	4.8%	26.9µM*	0.0%	2.8%	0.5%	-2.7%
CCOc1ccc(OCC)c(NC(=O)CN(C)S(=O)(=O)c2ccc3c(c2)CCCC(=O)N3)c1	x	-2.3%	x	x	x	x
Cc1ccc(C(=O)NCC(=O)Nc2ccc3c(c2)OCCO3)cc1	12.5%	-4.6%	x	-3.5%	0.8%	u
SMILES	Rab9 prom act	FLuc modulator	SMN2 splice enh	NPC1 promoter act	ELG1 genotoxic	ELG1 repair inh
COc1ccc2oc(=Nc3ccc(C(=O)O)cc3)c(C(=O)NCc3ccco3)cc2c1	4.7%	-18.3%	-18.2%	-0.9%	-7.6%	-10.2%
COc1ccc(-c2csc(/C(C#N)=C\c3ccc(OC)c([N+](=O)[O-])c3)n2)cc1	-4.7%	1.7%	-13.3%	-3.2%	-3.4%	-13.1%
CCCCc1ccc(-c2ccc(Br)cc2O)nc1	0.794µM*	0.849µM*	u	1.41µM*	1.3µM*	u
Cc1cc2cc(CN(Cc3ccc4c(c3)OCO4)C(=O)c3cnccn3)c3nnnn3c2cc1C	9.4%	5.2%	-5.8%	-2.9%	0.0%	16.4µM*
O=C(/C=C/c1ccco1)Nc1ccc(F)cc1	3.98µM*	13.5µM*	x	3.98µM*	x	x
CC(C)CCNC(=O)CCn1nc(-c2ccc(Cl)cc2)ccc1=O	-1.9%	-1.7%	x	-2.9%	0.1%	-0.5%
CC1CCc2nn(CC(=O)Nc3cccc(C(F)(F)F)c3)c(=O)cc2C1 (configuration not stated)	x	6.6%	x	x	x	x
COc1ccc(/C=C2/SC(=O)NC2=O)cc1	3.16µM*	4.26µM*	x	u	u	u
COc1cc(O)oc1C=Nc1ccc(Cl)cc1	0.0%	-11.9%	-5.8%	-3.7%	0.5%	-7.5%
CCOc1ccc(NS(=O)(=O)c2ccc3[nH]cc(C(=O)N4CCCC4)c(=O)c3c2)cc1	x	u	4.1%	x	x	x
O=C(Nc1ccc(N2CCOCC2)cc1)c1cc2c(s1)CCCC2	1.8%	u	-12.2%	10.3%	11.1%	9.9%
Cc1ccc2nc(C3CCN(C(=O)NCc4ccccc4)CC3)[nH]c2c1	-6.8%	16.9µM*	1.8%	11.3%	5.8%	13.5%
CCC(C)N1CCNCC1 (configuration not stated)	0.2%	0.9%	-10.5%	-8.1%	0.2%	-3.4%
COc1cc2cc(CN(Cc3nnnn3Cc3ccco3)C3CCCCC3)c(=O)[nH]c2cc1OC	23.0%	-7.3%	-13.6%	13.6%	0.1%	0.0%
Clc1ccc(NCc2nc3ccccc3n2CCOc2ccccc2)cc1	x	u	-30.2%	x	x	x
Cc1nc(/C(N)=N/OC(=O)c2ccc(Cl)cc2)c(C(F)(F)F)o1	-3.0%	7.57µM*	x	-5.1%	2.9%	8.7%
O=C(O)c1cc(-c2ccccc2)n(-c2ccc(Cl)cc2)n1	-4.9%	u	4.0%	-1.0%	-0.3%	1.8%
Cc1cc(C)c2nc(-n3nc(C)cc3N)cc(C)c2c1	u	1.2µM*	11.2µM*	12.5%	u	u
CN(C)C=Nc1c(C(=O)c2ccccc2)sc2nccc(N(C)C)c12	0.7%	-2.9%	-14.3%	0.1%	-10.6%	u
CCOc1ccc(C(=O)Nc2cccc(NC(=O)c3ccc(C(C)(C)C)cc3)c2)cc1Br	x	1.51µM*	u	x	x	x
Cc1ccnc(NC(=S)NC(=O)/C=C/c2ccco2)c1	u	7.57µM*	u	u	9.2µM*	u
Cc1cc(C)c2c(=O)n(CC(=O)Nc3ccc(Cl)cc3)sc2n1	2.3%	7.57µM*	x	-1.3%	-0.5%	19.6%
